About 2,000 (0.91%) of roughly 220,000 compounds were called active. Not shown: some 2% with an inconclusive outcome. Not all results are given here. Results with a measured potency or affinity are listed apart. Unmarked numbers belong to inactive results. Cut-off read from the data, not from the text of the source: inconclusive = inhibition above about 80% without an active follow-up result; inactive = below that; test concentration not stated here.
Assay: M. tuberculosis H37Rv growth inhibitors, H37Rv strain (AID 1626);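 note: bacteria incubated seven days before Alamar blue readout; 0% = bacteria only wells and 100% = bacteria with antibiotic wells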
Conditions: hits give high values, concentration not given here

SMILES	inhibition [%]
O=C(NCC(O)CO)c1ccc2[nH]c3ccccc3c2c1 (stereo unspecified)	1.5
Cn1c(N2CCCC2)nc2c1c(=O)n(Cc1cccc(F)c1)c(=O)n2C	2.57
Cc1nc(N2CCOCC2)c2cc(-c3ccccc3)sc2n1	5.12
Cc1nc(N2CCN(C)CC2)c2cc(-c3ccccc3)sc2n1	-3.54
Cc1ccc(SCc2cc(=O)[nH]c(N3CCN(Cc4ccc5c(c4)OCO5)CC3)n2)cc1	4.26
O=c1cc(-c2ccccc2)nc(N2CCN(Cc3ccccc3)CC2)[nH]1	16.3
COC(=O)c1cccc(NCN2C(=O)c3ccccc3C2=O)c1	1.78
COc1ccc(CN2CCn3nc(C(=O)NC4CC4)cc3C2=O)cc1	0.45
CCc1nn(CC(=O)NCCN2CCN(C)CC2)c(=O)c2cc3occc3n12	2.11
O=C(Nc1ccccc1F)C1CCCN(S(=O)(=O)c2ccccc2)C1 (stereo unspecified)	1.63
CC(=Nc1ccc2c(c1)nc(CO)n2C)C1=C(O)CC(C)(C)CC1=O	-0.93
Cc1cc(=O)oc2cc(Oc3ccc(C(N)=O)cc3[N+](=O)[O-])ccc12	-11.6
Cc1cc(=O)oc2cc(Oc3ncccn3)ccc12	-2.26
CCc1cc2c(C)cc(=O)oc2cc1Oc1ncccc1[N+](=O)[O-]	1.8
CC(=O)Nc1cccc(Oc2ncnc3scc(-c4ccc(C)cc4)c23)c1	17.3
CC(=O)Nc1cccc(Oc2ncnc3scc(-c4ccccc4)c23)c1	1.97
Cc1cc(=O)oc2cc(Oc3ccc([N+](=O)[O-])cc3[N+](=O)[O-])ccc12	51
O=C(COC(=O)CCSc1ccc(Cl)cc1)NCc1ccc(Cl)cc1	1.66
COc1ccc(CCC(=O)N/N=C\c2cccs2)cc1	36.8
Cc1ccc(-c2csc3nc(C(C)C)oc(=O)c23)c(C)c1	14.9
COc1cc(C2SC(C)C(=O)N2CCc2ccccc2)cc(OC)c1OC (stereo unspecified)	6.28
O=C(N/C=C/c1ccccc1)Nc1ccc(Cl)cc1	7.4
COc1ccc(CC(=O)Nc2ccc3nc(C)sc3c2)cc1OC	2.65
Cc1nc2ccc(NC(=O)COc3ccccc3C)cc2s1	52.7

SMILES	inhibition [%]
Cc1nc2ccc(NC(=O)Cc3cccc(F)c3)cc2s1	0.69
CC(=O)c1ccc(OCC(=O)Nc2ccc3nc(C)sc3c2)cc1	56.8
Cc1cccc(OCC(=O)Nc2ccc3nc(C)sc3c2)c1	89.5
COc1cc(CC(=O)Nc2ccc3nc(C)sc3c2)cc(OC)c1OC	-7.08
Cc1nc2ccc(NC(=O)COc3ccccc3)cc2s1	83.5
COc1ccc(OCC(=O)Nc2nc3ccc(NC(C)=O)cc3s2)cc1	-3.22
CCC(C)(C)NC(=O)C(c1cccc(OC)c1)N(C(=O)c1ccn[nH]1)c1cccc(OC)c1 (stereo unspecified)	-8.88
COCCNC(=O)c1cn(C)c2ccc(S(=O)(=O)N(C)C3CCCCC3)cc2c1=O	-12
COc1ccc(S(=O)(=O)N(CC(=O)N2CCN(C)CC2)c2ccccc2)cc1OC	-11.1
CCC(CC)C1C(C#N)=C(N)Oc2cc(C)oc(=O)c21 (stereo unspecified)	-11.1
Cc1cc2nnc(SCC(=O)NCC3CCCO3)n2c2ccccc12 (stereo unspecified)	-6.93
Cc1ccc(-c2csc(/C(C#N)=C/Nc3ccccc3SC(F)(F)F)n2)c(C)c1	-7.14
COc1cc(C2c3c(oc4ccccc4c3=O)C(=O)N2Cc2cccnc2)cc(OC)c1OC (stereo unspecified)	1.59
CCN(C(=O)CN1c2ccccc2CC1C)c1c(N)n(Cc2ccccc2)c(=O)[nH]c1=O (stereo unspecified)	3.3
CC(=O)c1cccc(NC(=O)C2CC(=O)N(Cc3ccccc3)C2)c1 (stereo unspecified)	-1.4
CSc1nc2ccc(NC(=O)C3CC(=O)N(Cc4ccco4)C3)cc2s1 (stereo unspecified)	7.1
O=C(NNS(=O)(=O)c1ccccc1C(F)(F)F)c1cccc(S(=O)(=O)Nc2ccccc2Cl)c1	5.57
CC(C)CNS(=O)(=O)c1ccc(CCC(=O)N2CCN(c3ccccc3)CC2)cc1	0.62
Nc1c(C(=O)NCC2CCCO2)sc2nc3c(c(-c4ccco4)c12)CC/C3=C\c1ccco1 (stereo unspecified)	-3.62
O=[N+]([O-])c1cc(S(=O)(=O)C(F)(F)F)ccc1N1CCN(c2ccccc2)CC1	26.1
O=[N+]([O-])c1cc(S(=O)(=O)Nc2ccccc2)ccc1N1CCN(c2ccc(O)cc2)CC1	3.41
CC(C)c1nc2sc3c(NCc4ccccc4)ncnc3c2c2c1COC(C)(C)C2	-2.03
COc1ccc(C)cc1N/C(N)=N/c1nc(C)cc(C)n1	-4.57
Cc1ccc(N/C(N)=N/c2nc3c(c(=O)[nH]2)CCCC3)c(C)c1	6.84

SMILES	inhibition [%]
S=C1NC2(CCCCC2)Cc2ccccc21	4.66
Cc1sc2nc(-c3cccnc3)[nH]c(=O)c2c1-c1ccccc1	-0.42
CC(C)(C)C(=O)/C=c1\[nH]c(=O)/c(=C\c2ccc(C#N)cc2)s1	75.3
COc1ccc(C=C2C(=O)c3ccccc3C2=O)cc1O	1.77
CC(C)(C)C(=O)/C=c1\[nH]c(=O)/c(=C\c2ccccc2F)s1	79.9
CCc1ccc(/C=C(\C)C(=O)c2c(C)cc(C)[nH]c2=O)cc1	5.72
COc1cccc(/C=c2\s/c(=C/C(=O)c3ccc(C)cc3)[nH]c2=O)c1OC	17.8
Cc1ccccc1/C=C1\CCCc2ccccc2C1=O	5.73
COc1cc(/C=c2\s/c(=C\C(=O)C(C)(C)C)[nH]c2=O)cc(OC)c1OC	66.3
COc1ccc(/C=C2\SC(c3ccc(C)cc3)=NC2=O)cc1OC	-10.8
Cc1ccc(C2NC(=O)CCC2[N+](=O)[O-])cc1 (stereo unspecified)	1.52
NS(=O)(=O)c1ccc(NC(=O)C(Sc2ccccc2)c2ccccc2)cc1 (stereo unspecified)	2.33
COc1cccc(CNC(=O)c2ccc3nc[nH]c3c2)c1	-1.98
O=C(COc1ccc(Br)cc1)NCc1cn2ccccc2n1	-2.73
NC1=NC(=O)/C(=C\C=C\c2ccccc2)S1	2.56
CCCOc1ccc(/C=N/NC(=O)C(C)Sc2ccccn2)cc1OCC (stereo unspecified)	4.45
COc1cccc(/C=c2\s/c(=C\C(=O)C(C)(C)C)[nH]c2=O)c1	8.13
Cc1cccc(/C=C2\CS/C(=C\c3cccc(C)c3)C2=O)c1	-5.7
Cc1cc(NC(=O)C(=O)c2cn(C)c3ccccc23)no1	-4.05
CCC(=O)Nc1cccc(C2=NOC3(C2)C[C@@H](C(N)=O)N(C(=O)C2(C)CC2)C3)c1 (stereo partly specified)	-7.53
O=C(COC(=O)c1ccc(Br)cc1)NCCN1C(=O)CSC1=O	-0.22
O=C(CN1C(=O)c2cccc3cccc1c23)Nc1ccccc1C(=O)NCc1ccco1	-8.25
COc1ccc(C2C(C(=O)Nc3ccc4c(c3)OCCO4)c3ccccc3C(=O)N2C)cc1 (stereo unspecified)	-5.2
CC1=C(C(=O)Nc2ccccc2C)C(c2cccs2)NC(=S)N1 (stereo unspecified)	-1.29

SMILES	inhibition [%]
O=S(=O)(c1ccc(Cl)cc1)c1snnc1-c1ccccc1	-9.09
O=S(=O)(c1ccc(F)cc1)c1snnc1-c1ccccc1	-0.36
O=C(CNC(=S)N(Cc1ccccc1F)C1CCCCC1)NC1CC1	-3.6
O=C(Nc1ccc2sccc2c1)c1ccc(Cl)s1	59.4
Cc1ccc(/C=C/C(=O)Nc2ccc([N+](=O)[O-])cc2)o1	6.87
O=C(O)/C=C/c1ccc([N+](=O)[O-])o1	7.14
CCOC(=O)/C=c1\s/c(=C(\C#N)C(N)=O)n(-c2ccccc2)c1=O	2.26
COc1cc(/C=N/NC(=O)c2cnccn2)cc(OC)c1OC	-6.81
CC1(C)CCCC2=C1CC1C(=O)N(N)C(=O)C1C2 (stereo unspecified)	2.05
COc1ccc(Nc2ccc(OC)cc2)cc1	47
COc1ccc(Nc2cccccc2=O)cc1	1.3
c1ccc(Nc2cccc3c(Nc4ccccc4)cccc23)cc1	-3.47
Cc1ccc(Nc2ccccc2)cc1	6.23
Nc1ccccc1Nc1cccc(C(F)(F)F)c1	6.41
Cc1ccc(Nc2ccc(C(=O)O)cc2N)cc1	-7.86
FC(F)(F)c1nc2ccccc2nc1N/N=C/c1c(Cl)cccc1Cl	9.85
COCCN(C(=S)Nc1ccc(C)cc1C)C(C)c1ccco1 (stereo unspecified)	-7
CSc1ncccc1C(=O)OCC(=O)c1ccccc1Br	-4.85
CCOC(=O)c1cc(NC(=O)N2CCOCC2)c(C)nc1C	-1.72
CC(C)CNc1cc(N2CCCC2)ccc1[N+](=O)[O-]	4.85
CCCCCSc1nc2c(c(=O)[nH]c(=O)n2C)n1C	11.1
C/C(=C\C(=O)c1ccc(Br)cc1)NCc1ccc(C)cc1	4.34
CCOc1cc(S(=O)(=O)N2CCOCC2)ccc1F	-1.04
CC(C)[C@H](NS(=O)(=O)/C=C/c1ccccc1)C(=O)OCC(=O)NC(N)=O	0.26

Source: PubChem BioAssay AID1626 (SRMLSC, 2009)
